Test results from PubChem BioAssay (NCI).
This is part of a sample that, as a whole, favours compounds with a hit. Of some 83,000 tested, about 20% had one in any assay.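 Growth was measured after 48 h exposure to one concentration of compound in 96-well plates. Values under 10 count as active.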 Calls of active or inactive are those of the source.

Experiments:
Assay in all cases: NCI-60 one-dose screen, 48 h (100 = growth as untreated, 0 = no growth, -100 = all killed)
Conditions in all cases: 10 µM unless noted
[1] = test system: SR leukemia
[2] = test system: RPMI-8226 leukemia
[3] = test system: OVCAR-8 ovarian
[4] = test system: OVCAR-4 ovarian
[5] = test system: SK-OV-3 ovarian
[6] = test system: IGROV1 ovarian
[7] = test system: OVCAR-3 ovarian
[8] = test system: HS 578T breast
[9] = test system: NCI/ADR-RES ovarian
[10] = test system: OVCAR-5 ovarian

Measured: growth

Cc1ccc(-c2csc(N(C(=O)N3CCN(c4cc5c(cc4F)c(=O)c(C(=O)O)cn5C4CC4)CC3)c3ccccc3)n2)cc1
inactive: [1] 20.2% | [2] 17.6% | [3] 15.6% | [4] 28.4% | [5] 28.2% | [6] 12.5% | [8] 33.5%
active: [7] 7.88% | [9] 6.88%

N#CSc1c[nH]c2cccc(/C=C/C(=O)/C=C(O)/C=C/c3cccc4[nH]cc(SC#N)c34)c12
active: [1] 0.385% | [2] -28.9% | [3] -34.2% | [10] -69.6% | [4] -20.1% | [6] -37.4% | [7] -17.6%
inactive: [8] 22.8% | [9] 39.9%

COc1cccc(C(=O)NNc2nc(Cl)nc(Cl)n2)c1
inactive: [1] 101% | [2] 95.7% | [3] 95.4% | [4] 107% | [5] 102% | [6] 100% | [7] 106% | [8] 95.3% | [9] 104%

O=C(O)c1ccc(-c2ccc(/C=N/Nc3nc(Nc4ccccc4)nc(N4CCCCC4)n3)o2)cc1
inactive: [1] 65.5% | [2] 43.7% | [3] 48.7% | [4] 77.1% | [5] 92% | [6] 45.2% | [7] 64.8% | [8] 40.7% | [9] 57.7%

COc1ccc(-c2ccc(-c3ccc(C(=N)N)nc3)s2)cc1Cl
inactive: [5] 97.1% | [9] 37.7%
active: [1] -7.17% | [2] -45.4% | [3] -28.5% | [4] -79.5% | [6] -87.8% | [7] -90.6% | [8] -48.3%

CC(=O)OC[C@]12CC[C@@H]([C@@H](C)c3nnc(-c4ccncc4)o3)[C@@H]1[C@H]1CC[C@@H]3[C@@]4(C)CC[C@H](OC(C)=O)C(C)(C)[C@@H]4CC[C@@]3(C)[C@]1(C)CC2
inactive: [1] 53.2% | [2] 47.4% | [3] 90.4% | [4] 72.3% | [5] 90.7% | [6] 100% | [7] 80.9% | [8] 92.1% | [9] 90.6%

COc1ccc(-c2n[nH]c(=O)c3nc(NC(=S)Nc4ccc(Oc5ccccc5)cc4)sc23)cc1
inactive: [1] 81.6% | [2] 82.8% | [3] 86.5% | [4] 95% | [5] 94.9% | [6] 104% | [7] 105% | [8] 97.7% | [9] 108%

CC(=O)OC(c1ccccc1)C1CCOC1=O (stereo unspecified)
inactive: [1] 122% | [2] 111% | [3] 104% | [4] 88.3% | [5] 106% | [6] 102% | [7] 102% | [8] 111% | [9] 97%

COc1ccc(/C=C/C(c2cc(OC)c(OC)c(OC)c2)n2ccnc2)cc1O (stereo unspecified)
active: [1] 6.18% | [7] 4.86%
inactive: [2] 15.1% | [3] 41% | [4] 78.8% | [5] 33.5% | [6] 55.7% | [8] 32.1% | [9] 45.7%

Oc1ccc(/C=C/c2ccc(O)cc2)cc1
inactive: [1] 47.7% | [2] 12.8% | [3] 35.7% | [4] 12% | [5] 99.7% | [6] 43.9% | [7] 47.7% | [8] 61.3% | [9] 20.3%

COc1ccc(/C=C2\CN(C(=O)C(Cl)Cl)C/C(=C\c3ccc(OC)cc3)C2=O)cc1
active: [1] 1.01% | [2] -14.3% | [4] 3.73% | [6] -50.7% | [7] -75.3%
inactive: [3] 19% | [5] 41.6% | [8] 17.8% | [9] 11.6%

Cc1ccc2nc(/C(C#N)=C(/CCCO)NC(Cc3ccccc3)C(=O)OCc3ccccc3)[nH]c(=O)c2c1 (stereo unspecified)
inactive: [1] 92.3% | [2] 114% | [3] 120% | [4] 125% | [5] 106% | [6] 127% | [7] 110% | [8] 183% | [9] 32.6%

CCCC(CC)(C(=O)Nc1ccc2nc(C)cc(N)c2c1)C(=O)Nc1ccc2nc(C)cc(N)c2c1
inactive: [1] 96.1% | [2] 100% | [3] 103% | [4] 83.8% | [5] 93.1% | [6] 111% | [7] 108% | [8] 106% | [9] 109%

CCN1C(=O)N(CC)C2C1NN=c1s/c(=C3\C(=O)N(CC(C)C)c4ccccc43)c(=O)n12 (stereo unspecified)
inactive: [1] 17.7% | [2] 17.5% | [10] 30.3% | [4] 44.6% | [6] 19% | [8] 18%
active: [3] 9.28% | [7] 5.65% | [9] 5.71%

CCCCCCCC/C=C\CCCCCCCCOc1ccc(CC(=O)NCC[N+]2(C)CCOCC2)cc1
active: [6] 5.35%
inactive: [1] 71.7% | [2] 66.6% | [3] 73% | [10] 29.5% | [4] 97.3% | [7] 98.1% | [8] 72.5% | [9] 104%

COc1cc2c(cc1OCCCCN1CCN(C(=S)SCCC(C#N)(c3ccccc3)c3ccccc3)CC1)N=C[C@@H]1CCCN1C2=O
active: [1] -44.1% | [2] -18% | [10] -17.1% | [4] -11.8% | [6] -76.6% | [7] -85.9% | [8] -11.7%
inactive: [3] 15.9% | [9] 13.9%

CCOC(=O)c1nn(CC(O)c2ccccc2)c(NC(=O)Nc2cccc(F)c2)c1C (stereo unspecified)
inactive: [1] 95.3% | [2] 96.6% | [3] 91.4% | [4] 94.8% | [5] 107% | [6] 109% | [7] 102% | [8] 94.5% | [9] 106%

C#COc1cccc(Nc2ncnc3cc(NC(=O)[C@@H](C)Cl)ccc23)c1
inactive: [3] 11.9% [6.25 µM] | [4] 52.8% [6.25 µM] | [8] 17.4% [6.25 µM]
active: [1] 1.44% [6.25 µM] | [2] -6.79% [6.25 µM] | [5] -5.9% [6.25 µM] | [6] 8.48% [6.25 µM] | [7] -6.96% [6.25 µM] | [9] 6.35% [6.25 µM]

CN1CCN(C(=S)SCCCCOc2cc(=O)oc3ccccc23)CC1
inactive: [1] 67.4% | [2] 64.8% | [3] 78.4% | [4] 72.4% | [5] 99.5% | [6] 102% | [7] 95.8% | [8] 96.2% | [9] 76.2%

CNCc1cccc2c1OCCOCCOCCNS(=O)(=O)c1ccc(cc1)-c1cnc(N)c(n1)C(=O)N2
active: [1] 3.81% | [7] 2.52%
inactive: [2] 65.6% | [3] 28% | [4] 50.4% | [5] 27.9% | [6] 24.8% | [8] 48.7% | [9] 108%

CSC1=Nc2c(c(C)c(-c3ccccc3)n2CCCC(=O)O)C2=NC(=O)C[C@H](C)N12
inactive: [1] 114% | [2] 93.6% | [3] 110% | [10] 107% | [4] 93% | [6] 97.5% | [7] 119% | [8] 98.1% | [9] 104%

O=C(CSc1nnc(-c2cc(-c3ccccc3)nc3ccccc23)n1-c1ccccc1)Nc1ccc(C(=O)/C=C/c2ccc(Cl)cc2)cc1
inactive: [1] 80.2% | [2] 66.6% | [3] 93.1% | [10] 90.1% | [4] 91.6% | [6] 108% | [7] 97.2% | [8] 89.1% | [9] 95.3%

COc1ccc(C(=O)c2cc3c(N)c(C(=O)Nc4ccccc4)sc3nc2C)cc1
active: [1] 8.41% | [7] -4.41%
inactive: [2] 14.3% | [10] 38.8% | [4] 74.8% | [5] 33% | [6] 39% | [8] 10.6% | [9] 14.8%

Cc1ncc(C(=O)Nc2ccc(CN3CCN(C)CC3)c(C(F)(F)F)c2)cc1C#Cc1cnc(N)c2ncccc12
active: [1] -33.9% | [2] -26.2% | [4] -6.15% | [5] 0.896%
inactive: [10] 49.8% | [6] 10.4% | [7] 55.4% | [8] 24.2% | [9] 33.2%

O=C1C(Nc2ccccn2)=C(I)C(=O)c2ncccc21
active: [1] 2% | [2] -15.5% | [10] -55.3% | [4] -53.3% | [5] -44.9% | [6] -67.5% | [7] -48.4% | [8] -10.1% | [9] -7.85%

COc1ccccc1C(=O)Nc1cccc(NC(=O)c2ccoc2C)c1
active: [9] 9.85%
inactive: [1] 15.5% | [2] 20.7% | [3] 40.4% | [4] 77.7% | [6] 41.6% | [7] 15% | [8] 40.2%

O=C1/C(=C/c2ccc(O)c(O)c2)COc2ccc(-c3ccccc3)cc21
active: [1] -20% | [2] -13.1% | [6] -13.1%
inactive: [10] 50.6% | [4] 26.6% | [5] 81.1% | [7] 20.2% | [8] 15% | [9] 19.2%

Cc1ccc2c(-c3nnc(N)s3)cc(=O)oc2c1C
inactive: [1] 110% | [2] 91.2% | [10] 114% | [4] 100% | [5] 109% | [6] 98.5% | [7] 110% | [8] 95.6% | [9] 102%
